Records with an inconclusive call do not appear. The source made the active and inactive calls.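 Rule for the calls, unless noted: active = fitted half-maximal concentration within 10 nM to 100 µM, steepness 0.5 to 2, significant signal drop, low assay interference; inactive = the rest.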
Columns and labels:
[1] = rapamycin-like changes in RPL19A-GFP expression – cell-based, S. cerevisiae, multiplex flow cytometry, primary screen (AID 1862; in the data active = percent of DMSO control GFP below about 86%;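 note: lower values mimic rapamycin by blocking the RPL19A rise seen in DMSO cells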); conditions: S. cerevisiae RPL19A-GFP strain, flow cytometry fluorescence, 3 h; at 10 µM; stronger effect = lower value
[2] = TOR pathway GLN3 branch reporter MEP2-GFP changes – S. cerevisiae, multiplex flow cytometry, primary screen (AID 1867;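 active = GFP response, as percent of the DMSO control, above the screen-wide mean plus 3 SD, about 139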;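 note: median GFP channel fluorescence of barcode-gated MEP2-GFP cells measured by flow cytometry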); conditions: S. cerevisiae MEP2-GFP strain, 3 h, at 10 µM, stronger effect = higher value
[3] = TOR pathway RTG branch CIT2 reporter changes – S. cerevisiae, GFP fusion, multiplex flow cytometry, primary screen (AID 1870;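 active = percent response above a set limit, the screen-wide mean plus 3 SD, cut at about 130% in these data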;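 note: barcoded CIT2-GFP strain pooled with four other GFP strains with rapamycin as positive control; median GFP fluorescence per well over plate mean of DMSO wells so 100% = DMSO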); conditions: S. cerevisiae CIT2-GFP expression, 3 h, at 10 µM, stronger effect = higher value
[4] = TOR pathway LAP4-GFP level changes – S. cerevisiae, multiplex flow cytometry, primary screen (AID 1873;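 active = GFP signal, as percent of the solvent control, above the screen mean plus 3 SD, about 149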); conditions: S. cerevisiae LAP4-GFP expression, 3 h, at 10 µM, stronger effect = higher value
[5] = yeast AGP1-GFP level changes, GLN3 branch – cell-based, multiplex flow cytometry, S. cerevisiae, primary screen (AID 1887;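 active = GFP signal above the screen-wide mean plus 3 SD, that is over about 124.5% of the solvent control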;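 note: AGP1-GFP fusion strain of S. cerevisiae within a five-strain barcoded multiplex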); conditions: 3 h, at 10 µM, stronger effect = higher value
[6] = reduced mouse 2C T cell binding to pMHC/ICAM-1 vesicles – MLPCN validation set, flow cytometry, LFA-1/ICAM-1 modulator project, pilot screen (AID 2523;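 active = response below a set limit, under 55% cells CD8-positive and vesicle-bound, and CD8 cells' 90th-percentile brightness under 279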;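 for vesicle binding response: mean PE anti-B7-1 fluorescence of CD8+ cells relative to row control; 100% = QL9-loaded vesicles with DMSO vehicle in the same plate row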); conditions: 2C mouse CD8+ T cells, at 7 µM, stronger effect = lower value; double positive events: measured here: CD8+/vesicle+ event percentage
[7] = target: Integrin beta-1 (Homo sapiens) + Integrin alpha-4 (Homo sapiens) (UniProt P13612+P05556); experiment: alpha4beta1 integrin LIBS antibody binding reduction – U937 cells, HUTS-21 mAb, flow cytometry, validation set, VLA-4 allosteric modulator project, pilot screen (AID 2674;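 active = inhibition above 50%, about 3 SD of the validation set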;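 note: antibody binding induced by the VLA-4 ligand LDV present at three times its Kd; 0% = LDV ligand with antibody and no compound and 100% = antibody without LDV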); conditions: HUTS-21 LIBS mAb binding, at 6.7 µM, stronger effect = higher value
Sequence of Integrin beta-1 (Homo sapiens) + Integrin alpha-4 (Homo sapiens) (P05556 whole entry, looked up): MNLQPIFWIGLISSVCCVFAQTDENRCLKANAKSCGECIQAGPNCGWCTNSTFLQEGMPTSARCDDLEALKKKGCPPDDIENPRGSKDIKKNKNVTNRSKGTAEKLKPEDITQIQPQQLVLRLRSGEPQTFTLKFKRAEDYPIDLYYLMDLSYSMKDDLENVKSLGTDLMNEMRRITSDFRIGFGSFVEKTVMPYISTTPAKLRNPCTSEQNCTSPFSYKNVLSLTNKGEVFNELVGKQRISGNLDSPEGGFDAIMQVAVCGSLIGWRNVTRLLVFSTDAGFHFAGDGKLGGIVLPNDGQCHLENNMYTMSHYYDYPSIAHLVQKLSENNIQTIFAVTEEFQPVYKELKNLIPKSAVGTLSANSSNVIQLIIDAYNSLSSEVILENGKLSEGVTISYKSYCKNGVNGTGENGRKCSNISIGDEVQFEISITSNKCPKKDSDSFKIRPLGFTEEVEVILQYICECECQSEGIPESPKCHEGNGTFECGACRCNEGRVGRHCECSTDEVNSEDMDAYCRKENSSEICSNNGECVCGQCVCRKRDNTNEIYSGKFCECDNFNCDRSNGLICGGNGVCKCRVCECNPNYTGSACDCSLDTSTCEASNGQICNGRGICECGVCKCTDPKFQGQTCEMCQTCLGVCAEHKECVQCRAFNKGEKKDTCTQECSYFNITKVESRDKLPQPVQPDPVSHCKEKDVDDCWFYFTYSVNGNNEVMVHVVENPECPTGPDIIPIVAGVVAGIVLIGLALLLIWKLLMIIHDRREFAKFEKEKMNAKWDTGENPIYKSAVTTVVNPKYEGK
Sequence of Integrin beta-1 (Homo sapiens) + Integrin alpha-4 (Homo sapiens) (P13612 whole entry, looked up): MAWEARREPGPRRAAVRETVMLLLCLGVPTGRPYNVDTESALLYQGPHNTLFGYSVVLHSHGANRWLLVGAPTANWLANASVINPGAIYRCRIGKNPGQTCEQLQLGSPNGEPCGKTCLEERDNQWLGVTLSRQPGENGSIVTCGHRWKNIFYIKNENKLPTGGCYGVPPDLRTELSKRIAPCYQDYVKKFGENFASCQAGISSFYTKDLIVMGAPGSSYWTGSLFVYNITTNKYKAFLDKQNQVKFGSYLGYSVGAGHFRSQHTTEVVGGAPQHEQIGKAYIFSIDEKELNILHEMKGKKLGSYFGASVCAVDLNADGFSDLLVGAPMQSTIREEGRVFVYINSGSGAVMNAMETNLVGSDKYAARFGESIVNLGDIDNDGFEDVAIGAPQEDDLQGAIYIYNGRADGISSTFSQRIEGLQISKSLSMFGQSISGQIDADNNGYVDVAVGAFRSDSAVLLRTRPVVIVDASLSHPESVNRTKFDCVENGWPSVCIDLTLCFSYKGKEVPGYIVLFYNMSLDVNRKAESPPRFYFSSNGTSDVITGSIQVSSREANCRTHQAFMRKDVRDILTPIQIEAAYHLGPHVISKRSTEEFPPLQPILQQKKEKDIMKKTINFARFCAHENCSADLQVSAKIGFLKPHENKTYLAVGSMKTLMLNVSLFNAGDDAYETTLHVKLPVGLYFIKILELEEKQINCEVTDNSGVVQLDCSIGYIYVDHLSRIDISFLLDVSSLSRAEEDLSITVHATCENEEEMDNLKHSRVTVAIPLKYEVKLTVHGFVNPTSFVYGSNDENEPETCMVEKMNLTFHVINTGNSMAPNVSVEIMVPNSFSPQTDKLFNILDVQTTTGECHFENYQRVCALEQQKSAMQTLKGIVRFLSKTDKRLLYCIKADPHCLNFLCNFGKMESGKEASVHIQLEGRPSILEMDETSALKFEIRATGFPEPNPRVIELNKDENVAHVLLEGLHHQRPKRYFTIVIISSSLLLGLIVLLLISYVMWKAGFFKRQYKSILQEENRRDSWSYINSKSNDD

[8] = calorie-restriction mimetic ROS inhibitors, yeast – validation compound set, pilot screen (AID 2706;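 active = superoxide response below 65% of plate, a cut near 3 SD across the whole screen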;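 note: yeast exposed to compound for one week at 30 degrees C before staining; 100% = mean of all compound wells on the same plate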); conditions: S. cerevisiae aging, superoxide DHE fluorescence; at 10 µM; stronger effect = lower value
[9] = target: Beta-adrenergic receptor kinase 1 (Homo sapiens) (UniProt P25098); experiment: GRK2 binders displacing RNA aptamer, biochemical, validation, human GRK2, bead flow cytometry (AID 488806;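 active = aptamer binding inhibition above 30%, about 3 SD of noise from non-fluorescent compounds; inactive = inhibition at or below 30%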); conditions: bead-bound GRK2, FAM-aptamer displacement, at 10 µM, stronger effect = higher value
Sequence of Beta-adrenergic receptor kinase 1 (Homo sapiens) (P25098 whole entry, looked up): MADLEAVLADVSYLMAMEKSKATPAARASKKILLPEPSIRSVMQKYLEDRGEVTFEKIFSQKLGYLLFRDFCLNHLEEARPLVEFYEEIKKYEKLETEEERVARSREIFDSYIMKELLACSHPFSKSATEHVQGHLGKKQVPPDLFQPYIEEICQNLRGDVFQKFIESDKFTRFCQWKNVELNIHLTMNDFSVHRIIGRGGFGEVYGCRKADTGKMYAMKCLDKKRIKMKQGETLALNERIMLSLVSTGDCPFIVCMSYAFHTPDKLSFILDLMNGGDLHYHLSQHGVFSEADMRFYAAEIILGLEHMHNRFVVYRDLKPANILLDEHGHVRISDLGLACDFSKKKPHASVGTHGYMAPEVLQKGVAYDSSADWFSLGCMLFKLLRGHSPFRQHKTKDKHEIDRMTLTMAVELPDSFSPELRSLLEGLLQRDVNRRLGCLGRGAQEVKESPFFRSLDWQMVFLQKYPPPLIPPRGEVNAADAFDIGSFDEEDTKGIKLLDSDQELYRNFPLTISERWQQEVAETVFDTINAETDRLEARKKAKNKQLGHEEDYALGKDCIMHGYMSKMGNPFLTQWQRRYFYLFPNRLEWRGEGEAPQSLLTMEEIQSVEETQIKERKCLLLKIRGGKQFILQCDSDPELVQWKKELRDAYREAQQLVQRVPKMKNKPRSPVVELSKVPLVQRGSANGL

[10] = target: Beta-2 adrenergic receptor (Homo sapiens) (UniProt P07550); experiment: agonist-induced loss of surface beta2AR – cell-based, FAP fluorogen, flow cytometry, validation set, pilot screen (AID 504459;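 active = percent response above 42, roughly 3 SD of non-fluorescent test compounds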;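 note: agonist-driven loss of surface beta2AR via internalization measured by FAP dye flow cytometry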); conditions: Am2.2-beta2AR cells, at 10 µM, stronger effect = higher value
[11] = target: AP-2 complex subunit beta (Homo sapiens) (UniProt P63010); experiment: beta-arrestin/AP2 interaction blockers – biochemical, validation set, GST-AP2 beads, flow cytometry, pilot screen (AID 504541;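 active = inhibition above 54%, about 3 SD of non-fluorescent compounds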;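 note: AP2 carries R879A mutation and is captured from E. coli lysate; bead-bound FITC arrestin peptide fluorescence measuring arrestin peptide binding to AP2; 0% = DMSO wells and 100% = excess unlabeled arrestin peptide control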); conditions: FITC arrestin peptide, at 10 µM, stronger effect = higher value
Sequence of AP-2 complex subunit beta (Homo sapiens) (P63010 whole entry, looked up, one chain of several): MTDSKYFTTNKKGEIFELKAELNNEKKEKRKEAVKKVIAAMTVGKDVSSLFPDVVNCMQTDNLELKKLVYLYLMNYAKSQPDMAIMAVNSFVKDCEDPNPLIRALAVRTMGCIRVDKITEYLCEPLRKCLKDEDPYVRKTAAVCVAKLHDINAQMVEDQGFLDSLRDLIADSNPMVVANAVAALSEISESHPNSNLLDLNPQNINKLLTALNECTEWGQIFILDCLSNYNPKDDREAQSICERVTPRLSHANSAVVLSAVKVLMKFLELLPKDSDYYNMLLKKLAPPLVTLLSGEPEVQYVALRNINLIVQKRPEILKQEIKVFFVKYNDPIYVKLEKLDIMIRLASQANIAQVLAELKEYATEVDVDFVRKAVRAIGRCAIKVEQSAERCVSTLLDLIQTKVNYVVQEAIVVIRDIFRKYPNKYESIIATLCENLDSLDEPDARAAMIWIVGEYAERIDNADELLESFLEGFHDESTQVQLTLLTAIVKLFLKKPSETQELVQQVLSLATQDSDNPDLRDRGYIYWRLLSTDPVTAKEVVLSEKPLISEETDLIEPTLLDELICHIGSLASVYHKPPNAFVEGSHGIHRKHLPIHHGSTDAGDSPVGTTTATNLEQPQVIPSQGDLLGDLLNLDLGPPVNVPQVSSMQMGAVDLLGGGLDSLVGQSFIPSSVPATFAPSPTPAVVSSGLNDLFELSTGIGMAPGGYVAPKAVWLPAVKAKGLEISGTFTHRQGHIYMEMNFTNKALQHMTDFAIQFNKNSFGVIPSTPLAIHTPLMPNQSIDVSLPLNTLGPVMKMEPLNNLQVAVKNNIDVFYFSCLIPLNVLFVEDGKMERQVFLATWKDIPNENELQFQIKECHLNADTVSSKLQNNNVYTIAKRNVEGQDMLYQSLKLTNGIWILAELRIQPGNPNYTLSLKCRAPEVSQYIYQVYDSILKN

[12] = cytosolic pH regulators acting via V-ATPase – S. cerevisiae, pHLuorin, HTS validation (AID 504600; in the data active = response above about 15%;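 note: plate controls were DMSO for no effect and reference compound for full effect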); conditions: V-ATPase proton transport, at 10 µM, stronger effect = higher value
[13] = test system: anti-desmoglein-3 scFv antibody binding to human DSG3; experiment: blockers of pathogenic pemphigus antibody–desmoglein-3 binding – biochemical, validation compound set, bead-based, flow cytometry, pilot screen (AID 588368;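 active = binding below the plate cutoff, the plate median minus 3 SD, with a reading above zero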;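 note: signal is the median channel fluorescence of bead-bound GFP antibody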); conditions: Protein G beads, DSG3-Fc, scFv-GFP binding, at 10 µM, stronger effect = lower value
[14] = test system: Botulinum neurotoxin type F light chain protease (Clostridium botulinum); experiment: Clostridium botulinum type F light chain protease inhibitors, microsphere substrate cleavage, validation (AID 588459; call rule not given here); conditions: multiplex microsphere protease substrate cleavage assay, flow cytometry; at 10 µM; stronger effect = higher value
[15] = target: Botulinum neurotoxin type A (Clostridium botulinum) (UniProt P0DPI0); experiment: BoNT/A light chain protease inhibitors, biochemical, multiplex microsphere flow cytometry, validation set (AID 588460; call rule not given here); conditions: at 10 µM, stronger effect = higher value
Sequence of Botulinum neurotoxin type A (Clostridium botulinum) (P0DPI0 whole entry, looked up): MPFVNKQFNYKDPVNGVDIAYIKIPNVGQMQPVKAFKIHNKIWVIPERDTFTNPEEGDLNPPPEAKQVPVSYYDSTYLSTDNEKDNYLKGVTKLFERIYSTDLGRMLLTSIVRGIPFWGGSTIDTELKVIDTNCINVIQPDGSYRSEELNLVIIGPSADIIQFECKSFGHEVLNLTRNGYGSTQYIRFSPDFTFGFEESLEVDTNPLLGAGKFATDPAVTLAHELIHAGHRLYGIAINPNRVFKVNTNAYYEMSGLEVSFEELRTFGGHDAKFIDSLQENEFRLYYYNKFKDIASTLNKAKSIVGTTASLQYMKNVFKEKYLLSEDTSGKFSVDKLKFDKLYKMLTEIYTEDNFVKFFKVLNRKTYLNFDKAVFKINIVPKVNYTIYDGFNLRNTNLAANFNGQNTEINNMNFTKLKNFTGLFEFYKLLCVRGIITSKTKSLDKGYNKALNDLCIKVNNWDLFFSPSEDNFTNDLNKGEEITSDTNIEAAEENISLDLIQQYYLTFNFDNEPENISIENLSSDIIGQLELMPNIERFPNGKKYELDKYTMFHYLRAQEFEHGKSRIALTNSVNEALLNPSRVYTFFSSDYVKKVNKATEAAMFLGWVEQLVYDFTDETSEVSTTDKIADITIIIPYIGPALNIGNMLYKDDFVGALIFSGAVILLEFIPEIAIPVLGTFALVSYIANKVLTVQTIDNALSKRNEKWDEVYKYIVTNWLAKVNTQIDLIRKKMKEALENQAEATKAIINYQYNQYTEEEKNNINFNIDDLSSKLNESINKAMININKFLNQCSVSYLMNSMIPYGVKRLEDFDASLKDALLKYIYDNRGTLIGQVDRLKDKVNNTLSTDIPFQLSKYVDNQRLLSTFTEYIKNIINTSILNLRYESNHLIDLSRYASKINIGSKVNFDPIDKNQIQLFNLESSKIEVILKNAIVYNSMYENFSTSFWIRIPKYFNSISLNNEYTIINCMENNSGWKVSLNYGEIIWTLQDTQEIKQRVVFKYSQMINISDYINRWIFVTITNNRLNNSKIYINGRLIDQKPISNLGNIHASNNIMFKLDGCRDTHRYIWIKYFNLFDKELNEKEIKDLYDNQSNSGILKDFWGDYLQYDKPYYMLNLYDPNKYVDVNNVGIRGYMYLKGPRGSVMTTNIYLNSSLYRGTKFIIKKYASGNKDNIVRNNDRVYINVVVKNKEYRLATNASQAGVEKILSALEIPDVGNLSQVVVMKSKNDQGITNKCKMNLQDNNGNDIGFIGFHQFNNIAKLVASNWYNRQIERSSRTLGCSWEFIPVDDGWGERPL

[16] = target: Lethal factor (Bacillus anthracis) (UniProt P15917); experiment: Bacillus anthracis lethal factor inhibition, microsphere flow cytometry protease assay, validation at 10 µM (AID 588461; call rule not given here); conditions: multiplex microsphere protease cleavage assay, stronger effect = higher value
[17] = Nile Red efflux blockade in pump-expressing yeast – validation compound set, multiplex, phenotypic, pilot screen (AID 588506;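 active = efflux inhibition above 0.42, the validation set average plus 4 SD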;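 note: Nile Red retained in cells so higher fluorescence means more efflux inhibition; 0 = negative control wells and 1 = enniatin B 25 µM full block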); conditions: S. cerevisiae pump-expressing triplex, Nile Red efflux flow cytometry; at 10 µM; stronger effect = higher value
[18] = target: ATP-binding cassette sub-family B member 6 (Homo sapiens) (UniProt Q9NP58); experiment: blockers of ABCB6-driven porphyrin uptake – K562-ABCB6 cells, flow cytometry, validation set, pilot screen (AID 588550;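 active = inhibition above the screen-wide mean plus 3 SD, about 51%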;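 note: 0% = DMSO wells and 100% = benzethonium chloride 70 µM positive control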); conditions: K562-ABCB6 porphyrin accumulation, 1 h, at 10 µM, stronger effect = higher value
[19] = AML differentiation inducers, ER-HoxA9 marrow cells – cell-based, GFP/MAC1 double positive, flow cytometry, validation set, primary screen (AID 588685;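 active = differentiation response of at least 50%, scaled between solvent and reference control, from cells with both markers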;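 note: compound exposure lasts four days before antibody staining and flow analysis; 0% = DMSO wells and 100% = 5 µM fulvestrant positive control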); conditions: stronger effect = higher value
[20] = target: GTPase HRas (Homo sapiens) (UniProt P01112); experiment: Ras wt fluorescent GTP loading blockade – biochemical, wildtype, multiplex bead flow cytometry, dose response (AID 1335); conditions: bead-based flow cytometry, Bodipy-GTP binding to GST-Ras; at 100 µM (top of the series)
Sequence of GTPase HRas (Homo sapiens) (P01112 whole entry, looked up): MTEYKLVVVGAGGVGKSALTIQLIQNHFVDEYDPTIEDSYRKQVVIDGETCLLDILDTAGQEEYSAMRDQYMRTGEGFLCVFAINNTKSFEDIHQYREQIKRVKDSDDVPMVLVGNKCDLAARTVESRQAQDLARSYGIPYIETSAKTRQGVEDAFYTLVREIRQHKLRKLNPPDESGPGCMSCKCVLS

C[C@H](O)[C@H]1CC[C@H]2[C@@H]3CCC4=CC(=O)CC[C@]4(C)[C@H]3CC[C@]12C
inactive: percent of DMSO control GFP [1] 98.9% | GFP response vs DMSO [2] 103% | percent response of DMSO control [3] 91.3% | GFP response vs DMSO [4] 126% | GFP response, % of DMSO [5] 89.6% | vesicle binding response [6] 104% | inhibition [7] 11% | superoxide response (% of plate) [8] 106% | aptamer binding inhibition [9] 0% | response [10] -3.16% | inhibition [11] -3.68% | response [12] -6.77% | binding (% of control) [13] 102% | inhibition [14] -0.6% | inhibition [15] 0.2% | inhibition [16] 2.8% | efflux inhibition (fraction of control) [17] -0.17 | inhibition [18] 9% | differentiation response [19] -4.57%
61%: double positive events [6]

O=C1CN=C(c2ccccc2)c2cc(Br)ccc2N1Cc1cc(=O)n2ccccc2n1
64.5%: GTP binding, percent of control [20]

Cc1sc(-n2c(C)cc(C=C3C(=O)NC(=O)NC3=O)c2C)c(C#N)c1C
68.9%: GTP binding, percent of control [20]

O=C1NC(=S)N(Cc2ccco2)C(=O)/C1=C\c1cccs1
95.1%: GTP binding, percent of control [20]

C#C[C@]1(O)CC[C@H]2[C@@H]3CCC4=CC(=O)CC[C@]4(C)[C@H]3CC[C@@]21C
active: GFP response vs DMSO [2] 140%
64.1%: double positive events [6]
inactive: percent of DMSO control GFP [1] 88.7% | percent response of DMSO control [3] 106% | GFP response vs DMSO [4] 80.9% | GFP response, % of DMSO [5] 87.7% | vesicle binding response [6] 255% | inhibition [7] 3.55% | superoxide response (% of plate) [8] 97.8% | aptamer binding inhibition [9] 1% | response [10] -8% | inhibition [11] 14.2% | response [12] -3.36% | binding (% of control) [13] 102% | inhibition [14] 2.5% | inhibition [15] -0.5% | inhibition [16] -1.2% | efflux inhibition (fraction of control) [17] 0.3 | inhibition [18] 9% | differentiation response [19] -0.82%

O=c1[nH]c(=S)[nH]c(O)c1N=Nc1ccc(S(=O)(=O)N2CCc3ccccc32)cc1
95.9%: GTP binding, percent of control [20]

Cc1nn(Cc2ccccc2)c(Cl)c1C(=O)O
86.7%: GTP binding, percent of control [20]

CCOC(=O)c1c(NC(=O)c2c(N)n(CCCOC)c3nc4ccccc4nc23)sc2c1CCCC2
144%: GTP binding, percent of control [20]

CCn1nc(/C=C/c2ccccc2)nc2c(=O)n(C)c(=O)nc1-2
76.7%: GTP binding, percent of control [20]

COCCCn1c(N)c(C(=O)Nc2sc3c(c2C(=O)OC)CCCC3)c2nc3ccccc3nc21
51.7%: GTP binding, percent of control [20]

O=C(O)c1cn(Cc2ccc(Br)cc2)c2ccccc12
104%: GTP binding, percent of control [20]

CN(C)c1ccc(/C=C/C=C2/C(=O)NC(=O)N(c3ccccc3)C2=O)cc1
81.4%: GTP binding, percent of control [20]

CC(Oc1ccc(-c2ccccc2)cc1)C(=O)O (centres undefined)
172%: GTP binding, percent of control [20]

O=C(O)c1cn(Cc2ccc(F)cc2)c2ccccc12
112%: GTP binding, percent of control [20]

Cc1ccccc1OCCCn1cc(C(=O)O)c2ccccc21
92.4%: GTP binding, percent of control [20]

O=C1C(=O)c2ccccc2-c2ccccc21
inactive: GFP response vs DMSO [2] 126% | percent response of DMSO control [3] 92.9% | GFP response vs DMSO [4] 60.6% | GFP response, % of DMSO [5] 36.3% | vesicle binding response [6] 176% | inhibition [7] -0.43% | superoxide response (% of plate) [8] 83% | response [12] 0.26% | binding (% of control) [13] 98.9% | inhibition [14] 5.3% | inhibition [15] 0.6% | inhibition [16] -4.7% | inhibition [18] -64%
active: percent of DMSO control GFP [1] 73.2% | aptamer binding inhibition [9] 67% | response [10] 112% | efflux inhibition (fraction of control) [17] 2.06 | differentiation response [19] 100%
61.3%: double positive events [6]

CC12CN3CC(C)(CN(C1)C31CCOCC1)C2=O
active: GFP response vs DMSO [2] 145%
inactive: percent of DMSO control GFP [1] 92.6% | percent response of DMSO control [3] 101% | GFP response vs DMSO [4] 90.2% | GFP response, % of DMSO [5] 94.5% | vesicle binding response [6] 166% | inhibition [7] 5.49% | superoxide response (% of plate) [8] 90% | aptamer binding inhibition [9] 2% | response [10] 3.7% | inhibition [11] 40.7% | response [12] -6.81% | binding (% of control) [13] 100% | inhibition [14] 1.2% | inhibition [15] 0.1% | inhibition [16] -2.4% | efflux inhibition (fraction of control) [17] -0.09 | inhibition [18] 13% | differentiation response [19] -2.46%
65.1%: double positive events [6]

COc1ccc(-c2cc(=NCCCCCC(=O)O)c3cc(C)ccc3o2)cc1
66.2%: GTP binding, percent of control [20]

Cc1cc(OCCCn2cc(C(=O)O)c3ccccc32)ccc1Cl
83.9%: GTP binding, percent of control [20]

O=C(O)c1cn(Cc2ccccc2F)c2ccccc12
106%: GTP binding, percent of control [20]

Cc1nc2c(=O)n(C)c(=O)nc-2n(C)n1
98.5%: GTP binding, percent of control [20]

CCOCCCn1c(N)c(C(=O)Nc2sc3c(c2C(=O)OC)CCCC3)c2nc3ccccc3nc21
122%: GTP binding, percent of control [20]

O=C(O)c1cn(Cc2ccccc2Cl)c2ccccc12
82.2%: GTP binding, percent of control [20]

O=C(O)c1cn(Cc2ccc(Cl)cc2)c2ccccc12
89.3%: GTP binding, percent of control [20]

C[C@]12CC[C@@H](O)C[C@@H]1CC[C@@H]1[C@@H]2CC[C@]2(C)[C@@H](O)CC[C@@H]12
58.5%: double positive events [6]
inactive: percent of DMSO control GFP [1] 95.4% | GFP response vs DMSO [2] 107% | percent response of DMSO control [3] 83% | GFP response, % of DMSO [5] 106% | vesicle binding response [6] 122% | inhibition [7] -7.79% | superoxide response (% of plate) [8] 98% | aptamer binding inhibition [9] 3% | response [10] 0.4% | inhibition [11] -7.18% | response [12] 2.4% | binding (% of control) [13] 103% | inhibition [14] 1.2% | inhibition [15] 0.9% | inhibition [16] 3.5% | efflux inhibition (fraction of control) [17] 0.08 | inhibition [18] 7% | differentiation response [19] -13.3%
active: GFP response vs DMSO [4] 150%

Cc1cc(C)cc(N2C(=O)NC(=O)/C(=C\C=C\c3ccco3)C2=O)c1
83.8%: GTP binding, percent of control [20]

Cc1ccc(C)c(OCCCn2cc(C(=O)O)c3ccccc32)c1
88.6%: GTP binding, percent of control [20]

Cc1ccc(-n2c(O)c(/C=N/c3ncc(Br)cc3Br)c(=O)[nH]c2=O)cc1
116%: GTP binding, percent of control [20]

CCN(CC)c1ccc(/C=N/c2sc3c(c2C#N)C2CCN3CC2)c(O)c1
104%: GTP binding, percent of control [20]

CCOc1ccc(C2SCC(=O)Nc3c2c(C)nn3C2CCOC(C)(C)C2)cc1 (centres undefined)
150%: GTP binding, percent of control [20]
